Assay results from paper PMC8338941.

Biological target: Large ribosomal subunit protein eL13A (UniProt Q12690)
Experiment: cross-link between two proteins; cross-linking mass spectrometry

Sequence of Large ribosomal subunit protein eL13A (Q12690 whole entry): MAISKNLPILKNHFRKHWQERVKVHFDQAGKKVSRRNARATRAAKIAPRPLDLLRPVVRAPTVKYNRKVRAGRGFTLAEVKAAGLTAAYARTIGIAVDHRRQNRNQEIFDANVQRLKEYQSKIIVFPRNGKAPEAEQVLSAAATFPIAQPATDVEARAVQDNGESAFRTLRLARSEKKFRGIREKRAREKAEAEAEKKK

Substance	listed as a hit
Large ribosomal subunit protein uL29A, P0CX84	yes
Large ribosomal subunit protein eL36B, O14455	yes
